This is a sample that favours compounds with a hit; in the whole collection about 21% have one here.
Shiga toxin inh – A qHTS for Small Molecule Inhibitors of Shiga Toxin; Vero cells, Shiga toxin protein synthesis inhibition reporter; inhibition, % at 38.7 µM; 290,000 tested, 9.2% active; AID 2315, 2010; in the data active = inhibition mostly above about 28%, no sharp cut-off; inactive = mostly below about 43%
CHX counter – Cycloheximide Counterscreen for Small Molecule Inhibitors of Shiga Toxin; cell reporter, cycloheximide protein synthesis inhibition counterscreen; max response, %; 300,000 tested, 12% active; AID 2314, 2010; in the data active = max response mostly above about 13%, no sharp cut-off; inactive = mostly below about 14%; note: read at 38.3 µM for the half of the compounds with a filed dose
Sm TGR inh – qHTS Assay for the Inhibitors of Schistosoma Mansoni Peroxiredoxins; 360,000 tested, 3% active; AID 485364, 2010; purified TGR, DTNB reduction, TNB absorbance 405 nm; Schistosoma mansoni thioredoxin glutathione reductase (TGR), Q962Y6; Potency, µM (titrated, usually from 114 µM), most hits filed as inhibitors; note: nearly all actives have a fitted effect of over 60% in size
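Kinetic colorimetric format: TGR-catalysed, NADPH-driven DTNB reduction monitored via TNB absorbance. Enzyme dispensed at 20 nM; compound exposure 15 min at room temperature before reaction start.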
NS1 inh – qHTS Assay for Inhibitors of Influenza NS1 Protein Function. Potency, µM (doses to about 46.1 µM). 270,000 tested, 0.4% active. AID 2326, 2010; calls by dose curve; note: actives are rising curves; nearly all actives have a fitted effect of over 50% in size
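A cell-based growth assay was used: compounds that relieve NS1-induced slow growth of budding yeast raise OD600. Assay medium was yeast nitrogen base with ammonium sulphate and -URA supplement, pH 6.0, with 2% galactose.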
Pf growth 96h – Primary qHTS for delayed death inhibitors of the malarial parasite plastid, 96 hour incubation; P. falciparum luciferase reporter growth, 96 h; Potency, µM (series often up to 28.7 µM), most hits filed as inhibitors; 320,000 tested, 6.9% active
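Two parasite generations (96 h, 37 C, 5% CO2) of compound exposure in infected erythrocytes (0.05% parasitemia, 2% hematocrit). Luciferase-reporter P. falciparum; decreased luminescence indicates inhibited growth, aimed at apicoplast-acting delayed death.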
Pf growth 48h – Primary qHTS for delayed death inhibitors of the malarial parasite plastid, 48 hour incubation. P. falciparum luciferase growth in erythrocytes, 48 h. Potency, µM (highest dose often 28.7 µM), actives largely listed as inhibitors. 310,000 tested, 5.9% active. AID 504832, 2011
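In quantitative HTS format, infected erythrocytes bearing luciferase-reporter parasites were treated for a single generation at 37 C. Luminescence after adding detection reagent served as the growth measure.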
Of the large screens only hits and unclear results are named; the others gave an inactive call. Unless noted, calls come from the whole dose curve; as a rule, active = well fitted curve in the direction sought with a large enough effect; inconclusive = small, poorly fitted or top-dose-only effect, or another doubt; inactive = no such curve, though single readings can be large; an effect the other way counts as inactive or inconclusive.

CCOC(=O)NC1(Nc2cccc(Cl)c2)Oc2ccccc2O1	Sm TGR inh 50µM, Pf growth 96h inconclusive
OC1(Cc2cc(-c3ccccc3)no2)CCN(CCCc2ccccc2)CC1	Pf growth 96h 3.29µM, Pf growth 48h 6.57µM
CCCN(Cc1ccc(N(CC)CC)cc1)CC1CC1	Pf growth 96h 1.47µM, Pf growth 48h 11.7µM
O=C(NN1CCOCC1)c1cc(-c2ccc(Cl)c(Cl)c2)nc2ccccc12	none
CCCCCc1nc2ccccc2c(=O)n1-c1ccc(Cl)cc1[N+](=O)[O-]	Pf growth 96h 13.1µM, Pf growth 48h 4.65µM
COc1ccc(NC(=O)CSc2nnc(-c3cccnc3)o2)c(OC)c1	none (no result: Shiga toxin inh, CHX counter, NS1 inh)
O=c1cc(-c2ccco2)nc(-c2cccs2)o1	NS1 inh inconclusive
Cc1ccc(-c2onc3ccc(Br)cc23)cc1	none
CCCN(CC(=O)Nc1ccccc1C)C(=O)C1CCN(S(=O)(=O)c2ccccc2C(F)(F)F)CC1	Pf growth 96h inconclusive, Pf growth 48h 9.3µM (no result: Shiga toxin inh, CHX counter, NS1 inh)
CC(C)COc1ccc(C(=O)NCC2(N3CCN(C)CC3)CCCCC2)cc1	none (no result: Shiga toxin inh, CHX counter, NS1 inh, Pf growth 96h, Pf growth 48h)
O=C(/C=C/Nc1ccc(F)cc1F)c1cccs1	Shiga toxin inh 49, CHX counter 46, Pf growth 96h inconclusive
CC1CCCCN1C(=O)COC(=O)c1cc([N+](=O)[O-])ccc1N (configuration not stated)	none (no result: Shiga toxin inh, CHX counter, NS1 inh)
O=C(OCCN1CCCCC1)c1ccccc1Cl	CHX counter 29 (no result: Pf growth 96h)
CCc1ccc(NC(=O)C2CCN(S(=O)(=O)c3c(C)noc3C)CC2)cc1	Pf growth 96h 5.86µM
Cn1ccnc1SCc1cn2ccccc2n1	Shiga toxin inh 82, CHX counter 30
Brc1ccc(-c2nnc(-c3ccco3)o2)cc1	Shiga toxin inh 73, CHX counter 47
CC1(C)Cc2nc3sc(C(=O)O)c(N)c3cc2CS1	Pf growth 48h inconclusive (no result: NS1 inh)
Cc1cccc(Oc2coc3cc(OCC(=O)NC4CCCCC4)ccc3c2=O)c1	none (no result: Shiga toxin inh, CHX counter, NS1 inh, Pf growth 96h, Pf growth 48h)
O=C(NCCCn1ccnc1)/C(=C\c1cccnc1)NC(=O)c1ccccc1F	none
O=C(NCCc1ccccc1)c1nc(-c2cccs2)no1	Shiga toxin inh 90.3, CHX counter 44.6 (no result: Sm TGR inh)
CCOc1ccc(-c2cc(C(=O)N3CCC4(CC3)OCCO4)c3ccccc3n2)cc1	none (no result: Shiga toxin inh, CHX counter, Sm TGR inh, Pf growth 96h, Pf growth 48h)
CC(C)=CCC/C(C)=C/COc1c2ccoc2cc2oc(=O)ccc12	none (no result: Sm TGR inh, NS1 inh, Pf growth 96h, Pf growth 48h)
Cc1ccccc1N1CCN(C(=O)NCc2cccc(Cl)c2)CC1	Pf growth 96h inconclusive, Pf growth 48h inconclusive
O=C(O)Cc1ccc(C(=O)CSc2ccccc2)s1	Sm TGR inh 20µM
CCn1cc(CNC(=O)/C=C/c2ccc([N+](=O)[O-])cc2)cn1	none
Cc1cc(F)ccc1NC(=O)CN1C(=O)CCc2cc(S(=O)(=O)N3CCOCC3)ccc21	none (no result: Shiga toxin inh, CHX counter, NS1 inh, Pf growth 96h, Pf growth 48h)
COc1ccc(C(=O)C2CCCN(Cc3cccn3-c3ccccn3)C2)cc1F (configuration not stated)	Pf growth 48h 9.3µM
CCCCOc1ccccc1NC(=O)c1ccco1	Pf growth 48h inconclusive
O=[N+]([O-])c1ccc(N2CCN(c3ccc([N+](=O)[O-])cc3CO)CC2)c(CO)c1	Pf growth 96h inconclusive, Pf growth 48h inconclusive
CCc1ccccc1N1C(=O)N(C)c2ccccc2S1(=O)=O	none (no result: Shiga toxin inh, CHX counter, NS1 inh, Pf growth 96h, Pf growth 48h)
CCOC(=O)c1ccc(N2C(=O)c3n[nH]c(C)c3C2c2ccccc2)cc1 (configuration not stated)	Pf growth 96h inconclusive, Pf growth 48h inconclusive
O=C(O)c1cccc(NC(=O)c2ccccc2NC(=O)c2ccco2)c1	none
O=c1c2ccccc2oc2cc(OCc3cccc(F)c3)cc(O)c12	none
CN(C)c1ccc(Nc2nc(N)c([N+](=O)[O-])c(N3CCOCC3)n2)cc1	Pf growth 96h 10µM, Pf growth 48h inconclusive
CC(C)Oc1ccc(C(=O)NNC(=O)c2ccccc2C(=O)O)cc1	CHX counter 17.4
CC[C@@H]1/C=C(\C)C[C@H](C)C[C@H](OC)[C@H]2O[C@@](O)(C(=O)C(=O)N3CCCC[C@H]3C(=O)O[C@H](/C(C)=C/[C@@H]3CC[C@@H](O)[C@H](OC)C3)[C@H](C)[C@@H](O)CC1=O)[C@H](C)C[C@@H]2OC	none (no result: Sm TGR inh, NS1 inh, Pf growth 96h, Pf growth 48h)
CSc1cccc(NC(=O)CC2Oc3ccccc3NC2=O)c1 (configuration not stated)	none
Cc1ccc(CN2CCNC(=O)C2CC(=O)N(C)C(C2CC2)C2CC2)o1 (configuration not stated)	Sm TGR inh 25µM, Pf growth 96h 13µM
O=C(c1ccc(Cn2cnnn2)cc1)N1CCCC(Nc2ccc(F)c(F)c2)C1 (configuration not stated)	Pf growth 48h inconclusive
O=C(Nc1cccc([N+](=O)[O-])c1)C(=O)N1CCCCC1	Shiga toxin inh 69.4, CHX counter 43.0, Pf growth 48h inconclusive
CCCCn1c(=O)[nH]c(=O)c2c1nc(-c1ccc(-c3ccccc3Br)o1)n2CC	Sm TGR inh 13µM, Pf growth 96h inconclusive
COc1ccc(CNC(=O)C(=O)NCC2OCCN2S(=O)(=O)c2ccc(F)cc2)cc1 (configuration not stated)	Shiga toxin inh 32, CHX counter 28
COc1ccc(-c2cc(C(=O)N3CC(C)CC(C)C3)c3ccccc3n2)cc1 (configuration not stated)	Pf growth 96h 3.7µM, Pf growth 48h 2.9µM (no result: Shiga toxin inh, CHX counter, NS1 inh)
Cc1cc(CNC(=S)Nc2ccc(Br)cc2Cl)nn1C	Sm TGR inh 7.9µM
CN1c2ccccc2Oc2c(c(=O)n(C)c(=O)n2C)C1c1cccc([N+](=O)[O-])c1 (configuration not stated)	Pf growth 96h inconclusive
O=C(O)c1ccccc1NC(=O)c1cc(-c2ccccc2)nc2ccccc12	none
Cc1ccc(-c2nc(=S)c3c(n2Cc2ccco2)CCCC3)cc1	Sm TGR inh 8.91µM, Pf growth 48h inconclusive
Cn1nnc(NC(=S)NC(=O)c2cccc3ccccc23)n1	Pf growth 96h 13µM, Pf growth 48h inconclusive
COc1ccc(NC(=O)c2oc3ccccc3c2NC(=O)COc2ccc(F)cc2)c(OC)c1	none (no result: Shiga toxin inh, CHX counter, NS1 inh, Pf growth 96h, Pf growth 48h)
CC(NC1=NCCS1)c1ccccc1 (configuration not stated)	Pf growth 48h inconclusive (no result: NS1 inh)
CCCN(CC(=O)Nc1ccccc1C)C(=O)C1CCN(c2ncnc3sc(C)c(C)c23)CC1	Pf growth 96h 7.4µM, Pf growth 48h inconclusive (no result: Shiga toxin inh, CHX counter, NS1 inh)
COc1ccc(-c2cc(=O)c3c(OC)c(OC)c(OC)cc3o2)cc1	Pf growth 96h 12µM, Pf growth 48h inconclusive
Cc1ccc(S(=O)(=O)N2CCCC2c2cccnc2)cc1 (configuration not stated)	Pf growth 48h inconclusive
COc1ccc(NC(=O)NNC(=O)C(C)Oc2ccc3ccccc3c2)cc1OC (configuration not stated)	none
Cc1ccccc1-n1c(SCC(=O)c2c(N)n(C)c(=O)n(C)c2=O)nnc1-c1cccnc1	none
CNC(=S)NNC(=O)c1sccc1OCc1ccc(Cl)cc1Cl	none

Source: PubChem (National Center for Advancing Translational Sciences (NCATS))
